Measured values from PubChem BioAssay AID1159580 (chemical genetic matrix, 2015).
Hit rate of the full screen: of about 5,500 compounds, about 2,000 (36%) were called active. Not shown: some 18% with an inconclusive outcome. Cut-off read from the data, not from the text of the source: active = normalized growth mostly below about 0.91 (no sharp cut-off); inconclusive = no clear call, values can overlap the other calls; inactive = mostly above about 0.92. Some of the results follow.

Experiment: chemical genetic growth profiling, strain panel (AID 1159580);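 note: tested at 20 µM; growth read once vehicle control cultures reached saturation at 30 °C; 1 = growth at the plate median or of vehicle wells; lower values mean less growth of the strain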
Conditions: S. cerevisiae deletion strains, growth OD
[1] = locus YAR019C, strain CDC15, stronger effect = lower value
[2] = locus YBL105C, strain PKC1, stronger effect = lower value
[3] = locus YBR135W, strain CKS1, stronger effect = lower value
[4] = locus YBR136W, strain MEC1, stronger effect = lower value
[5] = locus YBR160W, strain CDC28, stronger effect = lower value
[6] = locus YDL017W, strain CDC7, stronger effect = lower value
[7] = locus YDL028C, strain MPS1, stronger effect = lower value
[8] = locus YDL101C, strain DUN1, stronger effect = lower value
[9] = locus YDL108W, strain KIN28, stronger effect = lower value
[10] = locus YDL132W, strain cdc53, stronger effect = lower value
[11] = locus YDL214C, strain PRR2, stronger effect = lower value
[12] = locus YDR052C, strain DBF4, stronger effect = lower value
[13] = locus YDR054C, strain cdc34, stronger effect = lower value
[14] = locus YDR226W, strain ADK1, stronger effect = lower value
[15] = locus YDR477W, strain SNF1, stronger effect = lower value
[16] = locus YER123W, strain YCK3, stronger effect = lower value
[17] = locus YER133W, strain GLC7, stronger effect = lower value
[18] = locus YFL009W, strain cdc4, stronger effect = lower value
[19] = locus YFL029C, strain CAK1, stronger effect = lower value
[20] = locus YFR003C, strain YPI1, stronger effect = lower value
[21] = locus YFR019W, strain FAB1, stronger effect = lower value
[22] = locus YFR028C, strain CDC14, stronger effect = lower value
[23] = locus YGR040W, strain KSS1, stronger effect = lower value
[24] = locus YGR052W, strain FMP48, stronger effect = lower value
[25] = locus YGR092W, strain DBF2, stronger effect = lower value
[26] = locus YHR030C, strain SLT2, stronger effect = lower value
[27] = locus YHR079C, strain IRE1, stronger effect = lower value
[28] = locus YHR082C, strain KSP1, stronger effect = lower value
[29] = locus YHR205W, strain SCH9, stronger effect = lower value
[30] = locus YIL147C, strain SLN1, stronger effect = lower value
[31] = locus YJL095W, strain BCK1, stronger effect = lower value
[32] = locus YJL128C, strain PBS2, stronger effect = lower value
[33] = locus YJL157C, strain FAR1, stronger effect = lower value
[34] = locus YJR016C, strain ILV3, stronger effect = lower value
[35] = locus YJR066W, strain TOR1 (second series), stronger effect = lower value
[36] = locus YJR066W, strain TOR1, stronger effect = lower value
[37] = locus YKL048C, strain ELM1, stronger effect = lower value
[38] = locus YKL067W, strain YNK1, stronger effect = lower value
[39] = locus YKL101W, strain HSL1, stronger effect = lower value
[40] = locus YKL193C, strain SDS22, stronger effect = lower value
[41] = locus YKL203C, strain TOR2, stronger effect = lower value
[42] = locus YLR113W, strain HOG1, stronger effect = lower value
[43] = locus YLR133W, strain CKI1, stronger effect = lower value
[44] = locus YLR403W, strain SFP1, stronger effect = lower value
[45] = locus YML070W, strain DAK1, stronger effect = lower value
[46] = locus YMR001C, strain CDC5, stronger effect = lower value
[47] = locus YMR205C, strain PFK2 (second series), stronger effect = lower value
[48] = locus YMR277W, strain FCP1, stronger effect = lower value
[49] = locus YNL006W, strain LST8, stronger effect = lower value
[50] = locus YNL020C, strain ARK1, stronger effect = lower value
[51] = locus YNL161W, strain CBK1, stronger effect = lower value
[52] = locus YNL183C, strain NPR1, stronger effect = lower value
[53] = locus YNL207W, strain RIO2, stronger effect = lower value
[54] = locus YNL222W, strain SSU72, stronger effect = lower value
[55] = locus YNL307C, strain MCK1 (second series), stronger effect = lower value
[56] = locus YOL078W, strain AVO1, stronger effect = lower value
[57] = locus YOL136C, strain PFK27, stronger effect = lower value
[58] = locus YOR061W, strain CKA2, stronger effect = lower value
[59] = locus YOR119C, strain RIO1, stronger effect = lower value
[60] = locus YOR231W, strain MKK1, stronger effect = lower value
[61] = locus YOR329C, strain SCD5, stronger effect = lower value
[62] = locus YPL031C, strain PHO85, stronger effect = lower value
[63] = locus YPL153C, strain RAD53, stronger effect = lower value
[64] = locus YPL204W, strain HRR25, stronger effect = lower value
[65] = locus YPL209C, strain IPL1, stronger effect = lower value
[66] = locus YPL256C, strain CLN2, stronger effect = lower value
[67] = locus YPR025C, strain CCL1, stronger effect = lower value
[68] = locus YPR106W, strain ISR1, stronger effect = lower value
[69] = locus YPR111W, strain DBF20, stronger effect = lower value
[70] = strain NNK1, stronger effect = lower value
[71] = strain TSCII, stronger effect = lower value

Measured: normalized growth

N#C/C(=C\C=C\c1ccccc1)c1nc2ccccc2[nH]1
inactive: [1] 0.958 | [2] 0.969 | [3] 0.944 | [4] 0.962 | [5] 0.962 | [6] 0.961 | [7] 0.962 | [8] 0.973 | [9] 0.968 | [10] 0.964 | [11] 0.864 | [12] 0.966 | [13] 0.955 | [14] 0.962 | [15] 0.823 | [16] 0.878 | [17] 0.834 | [18] 0.964 | [19] 0.958 | [20] 0.976 | [21] 0.966 | [22] 0.956 | [23] 0.83 | [24] 0.916 | [25] 0.829 | [27] 0.848 | [28] 0.819 | [29] 0.818 | [30] 0.967 | [31] 0.729 | [32] 0.957 | [33] 0.886 | [34] 0.958 | [35] 0.871 | [36] 0.791 | [37] 0.904 | [38] 0.898 | [39] 0.882 | [40] 0.95 | [41] 0.878 | [43] 0.891 | [44] 0.86 | [45] 0.864 | [46] 0.956 | [47] 0.901 | [48] 0.955 | [49] 0.96 | [50] 0.896 | [51] 0.956 | [52] 0.793 | [53] 0.946 | [54] 0.957 | [55] 0.866 | [56] 0.954 | [57] 0.885 | [58] 0.908 | [59] 0.875 | [60] 0.828 | [61] 0.976 | [62] 0.824 | [63] 0.855 | [64] 0.827 | [65] 0.963 | [67] 0.952 | [68] 0.965 | [69] 0.944 | [70] 0.942 | [71] 0.952
active: [26] 0.673 | [42] 0.658 | [66] 0.767

O=C(SCc1c(Cl)cccc1Cl)c1ccc([N+](=O)[O-])o1
inactive: [1] 0.954 | [2] 0.96 | [3] 0.968 | [4] 0.969 | [5] 0.964 | [6] 0.967 | [7] 0.969 | [8] 0.978 | [9] 0.961 | [10] 0.967 | [12] 0.967 | [13] 0.95 | [14] 0.959 | [18] 0.955 | [19] 0.951 | [20] 0.962 | [22] 0.962 | [30] 0.972 | [31] 0.624 | [32] 0.868 | [34] 0.965 | [40] 0.954 | [46] 0.942 | [48] 0.968 | [49] 0.976 | [51] 0.965 | [53] 0.947 | [54] 0.971 | [56] 0.963 | [61] 0.964 | [65] 0.976 | [67] 0.959 | [68] 0.985 | [69] 0.978 | [70] 0.959 | [71] 0.939
active: [11] 0.456 | [15] 0.295 | [16] 0.422 | [17] 0.553 | [21] 0.612 | [23] 0.324 | [24] 0.502 | [25] 0.221 | [26] 0.179 | [27] 0.334 | [28] 0.332 | [29] 0.0602 | [33] 0.477 | [35] 0.351 | [36] 0.425 | [37] 0.65 | [38] 0.652 | [39] 0.571 | [41] 0.438 | [42] 0.4 | [43] 0.499 | [44] 0.201 | [45] 0.547 | [47] 0.677 | [50] 0.48 | [52] 0.438 | [55] 0.247 | [57] 0.406 | [58] 0.633 | [59] 0.445 | [60] 0.578 | [62] 0.396 | [63] 0.614 | [64] 0.371 | [66] 0.232
